From PubChem BioAssay (NCI)
About 83,000 compounds went through this panel and 20% of them were active in at least one assay; those are over-represented in the sample as a whole.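 Step 1: grow cells in 96-well plates. Step 2: add test compound at a single concentration. Step 3: incubate 48 h. Step 4: record percent growth.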 The source made the active and inactive calls. How the source made its calls: active means growth percent below 10; inactive means the rest.

What follows are molecules tested on NCI-H522 lung (assay: NCI-60 one-dose screen, 48 h (100 = growth as untreated, 0 = no growth, -100 = all killed)). Details: 10 µM unless noted.

| Compound | growth |
| --- | --- |
| O=C(COc1cccc(/C=C2\COc3ccc(Cl)cc3C2=O)c1)c1ccc(Cl)cc1 | 87.1% (inactive) |
| Cc1cc(Nc2ccc(C)c(Cl)c2)n2nc(C(F)(F)F)nc2n1 | 36.2% (inactive) |
| CN(C)c1ccc(NC(=O)c2ccc(/C=C/C(=O)c3ncc[nH]3)cc2)cc1 | 59.4% (inactive) |
| O=[N+]([O-])c1ccccc1/C=N\NC(=S)N/N=C/c1ccccc1[N+](=O)[O-] | 23.2% (inactive) |
| O=C(Oc1cccnc1)c1ccsc1Nc1ccnc(C(F)(F)F)c1 | 44.8% (inactive) |
| OC(c1cc2cc(Cl)c(Cl)cc2c2cc(C(F)(F)F)ccc12)C1CCCCN1 (stereo not drawn) | -78.4% (active) |
| COc1ccc(-c2cc(-c3ccc(Nc4ccnc5cc(Cl)ccc45)cc3)nc(N3CCOCC3)n2)cc1 | 48% (inactive) |
| C=C1C(=O)O[C@H]2[C@H]1CC/C(COC(=O)NCCc1ccc(OC)c(OC)c1)=C\CC[C@@]1(C)O[C@@H]21 | -79.9% (active) |
| O=[N+]([O-])c1ccc2c(c1)Cc1cc(F)ccc1-2 | 104% (inactive) |
| CN1CCN(c2nc(NCCCNc3ccnc4cc(Cl)ccc34)c3ccccc3n2)CC1 | 20.2% (inactive) |
| Clc1ccc2c(NCCCCNc3nc(N4CCCCC4)nc4ccccc34)ccnc2c1 | -18.6% (active) |
| NC(=NC1C2CC3CC(C2)CC1C3)Nc1ccc(I)cc1 (stereo not drawn) | 42.4% (inactive) |
| CCOc1nc(-c2ccccc2)cc2c(O)c(C(=O)O)[nH]c(=O)c12 | 136% (inactive) |
| COc1ccc(Nc2cc(C)nc(N3CCN(c4ccnc5cc(Cl)ccc45)CC3)n2)cc1 | 38% (inactive) |
| Cc1cc(N2CCN(c3ccnc4cc(Cl)ccc34)CC2)nc(N2CCOCC2)n1 | 85.3% (inactive) |
| N#Cc1c(N)n(CCNC(=O)c2ccccc2)c2nc3ccccc3nc12 | 84.2% (inactive) |
| COc1ccc(CN2c3ccccc3Sc3ccccc32)c(C(F)(F)F)c1 | -46.3% (active) |
| CCc1c(Nc2ccccc2C)nc(N)[nH]c1=O | 99% (inactive) |
| CC(=O)c1cc2c(N)c(C(=O)Nc3ccccc3)sc2nc1C | 66.5% (inactive) |

| Compound | growth |
| --- | --- |
| CCCCC/C(C=C(C#N)C#N)=C/c1ccccc1 | -10.1% (active) |
| OCCNc1nccc(N2CCN(c3ccnc4cc(Cl)ccc34)CC2)n1 | 65.2% (inactive) |
| Cc1cc(N2CCSCC2)nc(NC2CCCC(Nc3ccnc4cc(Cl)ccc34)C2)n1 (stereo not drawn) | -52.5% (active) |
| COc1ccc(Nc2c3c4c(cccc4[nH]c2=O)C(=O)c2ccccc2-3)cc1 | -20.4% (active) |
| O=C1/C(=C/c2ccccc2O)N=C2SCCCN12 | 79.7% (inactive) |
| COc1cc2c(cc1O)CC[C@@H]1[C@@H]2CC[C@]2(C)[C@@H](OCCCN(C)C)CC[C@@H]12 | -90.8% (active) |
| O=C(Cn1cccc(Nc2ccccc2)c1=O)Nc1ccccc1 | 110% (inactive) |
| Cc1cc(N2CCN(c3ccnc4cc(Cl)ccc34)CC2)nc(NC2CCCCC2)n1 | 50.2% (inactive) |
| CSc1ccc(SC2c3ccc(C)cc3Oc3nc(N)c(C#N)c(N)c32)cc1 (stereo not drawn) | -91.1% (active) |
| O=c1ccccc(-c2ccc(-c3ccco3)cc2)c1O | 27.3% (inactive) |
| O=C(COc1ccc(/C=C2\CSc3ccccc3C2=O)cc1)Nc1nccs1 | 7.48% (active) |
| CN(C)CCCNc1c2ccccc2nc2ccccc12 | 93.7% (inactive) |
| O=C(Cc1ccc(/C=C/C(=O)c2ncc[nH]2)cc1)Nc1ccccc1 | 31.2% (inactive) |
| CC/C=C\C/C=C\C[C@H]1C/C=C2/C(=O)C=C[C@@H]2C/C=C\CCC(=O)O1 | -69.9% (active) |
| COc1cccc(-c2nc(SCC(=O)Nc3ccc(C(=O)/C=C/c4ccc(OC)c(OC)c4)cc3)[nH]c(=O)c2C#N)c1 | 75.4% (inactive) |
| Cc1cc(N2CCN(C)CC2)nc(NC2CCCC(Nc3ccnc4cc(Cl)ccc34)C2)n1 (stereo not drawn) | -46.4% (active) |
| Clc1ccc2nc3nc4ccc[nH]c4cc3c2c1 | 81.1% (inactive) |
| COc1ccc2c(c1)C(=O)/C(=C/c1ccccn1)CC2 | 16.5% (inactive) |
| COc1ccc(C2Nc3c(c(C(C)(C)C)nn3-c3ccccc3)C(=O)CS2)cc1 (stereo not drawn) | 84.5% (inactive) |
